Measured values: PubChem BioAssay AID504690 (Sanford-Burnham Center for Chemical Genomics, 2011)
Hit rate of the full screen: of about 350,000 compounds, about 2,700 (0.77%) were called active.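 The calls were made as follows: active = inhibition reaching at least a set limit at 20 µM in the primary screen (cut at about 59% in these data); inactive = the rest.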 The entries come from a sample that favours actives as a whole.

These compounds were tested on glucose-6-phosphate dehydrogenase-6-phosphogluconolactonase (Plasmodium falciparum 3D7) (assay: inhibition of malaria parasite G6PD (PfGluPho) – biochemical, fluorescence intensity, uHTS, primary screen (AID 504690;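 also: 0% = DMSO wells with substrate and 100% = DMSO wells lacking glucose-6-phosphate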)). Conditions: PfGluPho enzyme, NADPH resazurin-diaphorase fluorescence; at 20 µM; hits give high values.

Compound | inhibition
Cc1cc(C)c2[nH]c(=O)c(CN(Cc3ccccc3)C(=S)NCCCN(C)C)cc2c1 | -9.85% (inactive)
Cc1nc2ccc(NC(=O)c3cccc(S(=O)(=O)N4CCOCC4)c3)cc2s1 | 19.6% (inactive)
N#Cc1cnn2cc(CCN3CCOCC3)c(-c3ccc(F)cc3)nc12 | -4.2% (inactive)
O=c1[nH]nc(Cc2ccccn2)c2ccccc12 | 1.12% (inactive)
O=C(CSc1nnc(SCc2ccc(Cl)cc2)s1)N/N=C/c1ccccc1Cl | 75.1% (active)
CCC[C@H]1CCCC/C=C\CCCC(=O)OCCN1C(=O)OC(C)(C)C | -3.27% (inactive)
CCOC(=O)Cn1nnnc1C | -8.58% (inactive)
O=C(C1CCC1)N1CCN(c2ccccc2)CC1 | -11.2% (inactive)
Cc1ccc(NC(=O)C2CCC(C(C)(C)C)CC2)cc1S(=O)(=O)N1CCOCC1 (stereo unspecified) | 30.1% (inactive)
CCCCSc1nc2c(c(=O)n1CC)SC(C)C2 (stereo unspecified) | -22.8% (inactive)
CCn1nnc2cc(C(=O)Nc3ccc(C(=O)OC(C)C)cc3)ccc21 | 22.8% (inactive)
COc1ccccc1N1CCN(c2nc(C)cc(=O)[nH]2)CC1 | 15.1% (inactive)
COCC(=O)N(C)C[C@H]1Oc2cc(Br)ccc2S(=O)(=O)N([C@H](C)CO)C[C@H]1C | -15.7% (inactive)
COc1ccc(Cc2nnnn2CC(=O)O)cc1 | -4.83% (inactive)
CCc1cccc(C)c1N1C(=O)CN(Cc2ccccc2)C1=S | 8.09% (inactive)
Cc1ccc(Cc2c(-c3ccc(C)cc3)nc3c4ccccc4ccn23)cc1 | 31.4% (inactive)
CCOC(=O)Cn1c2c(c(-c3ccccc3OC)cc1=O)CCCC2 | 10.3% (inactive)
CC[C@]12c3[nH]c4cc(CCC(=O)N(C)C)ccc4c3CCN1C(=O)[C@@H](CC(=O)NCC13CC4CC(CC(C4)C1)C3)C[C@@H]2C(=O)N1CCN(C(=O)C2CC2)CC1 | 0.29% (inactive)
Cc1ccc(OCCNC(=O)CNC(=O)c2ccc(C)c(C)c2)cc1 | -19.6% (inactive)
O=C(COC(=O)Cn1cnc2ccccc2c1=O)NCc1ccccc1Cl | 11% (inactive)
Cc1ccc(-c2cn3cc(C)ccc3n2)cc1 | 104% (active)
CC1CCCCC1NC(=O)CSc1nnc(N)s1 (stereo unspecified) | -8.21% (inactive)
CC(=O)N(C1=C(Cl)C(=O)c2ccccc2C1=O)c1ccc(C(=O)O)cc1 | 120% (active)

Compound | inhibition
COc1ccc(Cl)cc1-n1c(=S)sc2c(=O)n(-c3ccc(F)cc3)c(SCC(=O)O)nc21 | 86.6% (active)
Brc1ccc(C2=CC(c3ccco3)n3ncnc3N2)cc1 (stereo unspecified) | 23.3% (inactive)
CCOC(=O)N1CCN(Cc2nc(Cc3cccc(C(F)(F)F)c3)no2)CC1 | -8.4% (inactive)
Cc1ccc(Cl)cc1NC(=O)CN1CCN(S(=O)(=O)N2CCOCC2)CC1 | -17% (inactive)
Cc1ccccc1Nc1c([N+](=O)[O-])ccc2nonc12 | -0.06% (inactive)
CC(=O)Nc1ccc(C=Cc2ccc([N+](=O)[O-])cc2)cc1 | 14.2% (inactive)
CN(Cc1ccco1)S(=O)(=O)c1nnc(NC(=O)c2ccccc2)s1 | 58.2% (inactive)
CCC(C)C(=O)Nc1cc([N+](=O)[O-])ccc1Cl (stereo unspecified) | -12.1% (inactive)
O=C(CSc1nnc(CN2CCCC2)n1-c1ccc(F)cc1)c1ccc2c(c1)OCO2 | 8.99% (inactive)
COCCNC(=O)NC(=O)COC(=O)C1(c2ccc(Cl)cc2)CC1 | 8.76% (inactive)
CCc1cc(C(=O)c2ccc(OC)cc2)c(NC(=O)CN2CCN(C)CC2)s1 | -3.28% (inactive)
Cc1ccc(S(=O)(=O)N2CCCCC2)cc1C(=O)N1CCN(CCO)CC1 | -1.65% (inactive)
CCN(C(=O)CSc1nnc(-c2ccc(OC(F)F)cc2)n1N)C1CCS(=O)(=O)C1 (stereo unspecified) | -3.99% (inactive)
Nc1ccccc1SC(C[N+](=O)[O-])c1ccccc1 (stereo unspecified) | 79.5% (active)
O=C(NC12CC3CC(CC(C3)C1)C2)N1CCCC(CO)C1 (stereo unspecified) | -9.02% (inactive)
Cc1ccc(/C=C/C(=O)Nc2cc(S(=O)(=O)N3CCCCCC3)ccc2OCC(F)(F)F)o1 | 35.9% (inactive)
O=C(CSc1nnc(SCc2ccc(F)cc2)s1)Nc1ccc(C(=O)O)cc1 | -15.7% (inactive)
CC(=O)c1c(C)[nH]c(=S)c(C#N)c1-c1ccc(F)cc1 | 36.1% (inactive)
CC1CCCCC1NC(=O)CCS(=O)(=O)c1ccc2c(c1)NC(=O)CO2 (stereo unspecified) | 4.88% (inactive)
CCOC(=O)c1cnn2c(SC)ncnc12 | 5.86% (inactive)
C/C(=N/NC(=O)c1cc(Cl)ccc1O)C12CC3CC(CC(C3)C1)C2 | 50.1% (inactive)
O=C(Nc1ccc(OC(F)(F)F)cc1)c1ccc2c(c1)no[n+]2[O-] | 69.8% (active)
N/C(=N\OS(=O)(=O)c1cccc([N+](=O)[O-])c1)c1ccncc1 | -9.59% (inactive)

Compound | inhibition
O=C(CN1CCN(c2ccc(O)cc2)CC1)Nc1ccc(-c2ccccc2)cc1 | 69% (active)
COc1ccc(CCn2c(NCCCN3CCOCC3)nc3c2c(=O)[nH]c(=O)n3C)cc1 | 5.12% (inactive)
Cc1cc(N)n2nc(-c3ccc(C(C)(C)C)cc3)cc2n1 | 84.5% (active)
Cc1ccc(C(=O)OCC(=O)Nc2ccc(Cl)cn2)cc1S(=O)(=O)N1CCOCC1 | -1.58% (inactive)
CCn1nc(C(=O)NNS(=O)(=O)c2cc(/C=C/C(=O)O)cc(OC)c2OC)c2ccccc2c1=O | 11.8% (inactive)
Oc1c(CN2CCOCC2)ccc(CN2CCOCC2)c1O | 91.2% (active)
Cc1cccc(C(=O)Nc2nnc(S(=O)(=O)N3CCCCCC3)s2)c1 | 95.7% (active)
Cc1ccc(OS(=O)(=O)c2ccc(-c3csc(C)n3)s2)c(C)c1 | 17.7% (inactive)
CCOc1ccccc1/C=N/NC(=O)CNC(=O)COc1ccccc1 | 120% (active)
COc1cccc(-n2c(=S)sc3c(=O)n(-c4ccccc4OC)c(SCC4OCCO4)nc32)c1 | 22.9% (inactive)
COc1ccc(-n2c(C)cc(C(=O)COC(=O)c3cc(OC)c(OC)cc3NC(=O)c3cccs3)c2C)cc1 | -6.02% (inactive)
CN(C)c1ccc(-c2nnc(-c3cccnc3)o2)cc1 | 3.13% (inactive)
Cn1c(N)cc(=O)n(C)c1=S | -4.84% (inactive)
O=C(c1ccc(NS(=O)(=O)c2ccc3[nH]c(=O)[nH]c3c2)cc1)N1CCCCC1 | -7.11% (inactive)
Nc1ccc2nc3c(=O)[nH]c(=S)[nH]c3nc2c1 | 83.3% (active)
O=C(CSc1ccc(C(F)(F)F)cc1[N+](=O)[O-])NCCOc1ccccc1 | 4.59% (inactive)
CCc1ccc(NC(=O)C(=O)NNC(=O)c2cccs2)cc1 | -15.6% (inactive)
CN1CCN(c2nc(Nc3ccc(O)cc3)nc3ccccc23)CC1 | 3.52% (inactive)
CCOc1ccc(NS(=O)(=O)c2ccc(Cl)c(C(=O)N(C)Cc3cccnc3)c2)cc1 | -26.1% (inactive)
Cc1ccc(C=O)c([B-](F)(F)F)c1 | -13.1% (inactive)
CCOC(=O)[C@@H]1[C@H]2COc3ccc(Br)cc3[C@H]2N2C(=O)N(c3ccc(Cl)cc3)C(=O)[C@@]12C | 9.82% (inactive)
Nc1ccc2[nH]c(=S)sc2c1 | 74.7% (active)
COc1ccc(-c2nn(-c3ccccc3)cc2/C=N/Nc2ccccn2)cc1OC | 70.3% (active)

Compound | inhibition
Cc1cc(C)n(Cc2cnc(N3CCOCC3)s2)n1 | 2.1% (inactive)
COc1ccc(-n2cnc3cc(NCc4ccco4)ccc32)cc1 | 23.7% (inactive)
Cc1ccc(-n2c(C)cc(C(=O)CSc3nnc4ccccn34)c2C)cc1 | 26.1% (inactive)
CC(C)(C)c1ccc(C(=O)N2CCN(CCNC(=O)C(=O)Nc3ccc(F)cc3)CC2)cc1 | 0.45% (inactive)
CCC(=O)N1CCC(C(N)=O)(N2CCCCC2)CC1 | -1.08% (inactive)
Cc1cccc(NC(=O)c2cccc(S(=O)(=O)N3CCCC3)c2)n1 | -1.18% (inactive)
CCC(=C/c1sc2ccc3ccccc3c2[n+]1C)/C=C1\Sc2ccc3ccccc3c2N1C | 113% (active)
CCOC(=O)c1ccccc1CN1C(=O)c2ccccc2S1(=O)=O | -6.44% (inactive)
CC(=O)c1cccc(NC(=O)COc2ccc(S(=O)(=O)N3CCOCC3)cc2)c1 | 3.48% (inactive)
COC(=O)CCCC1=CC2=CC(=O)C(C)(OC(=O)c3cccs3)C(=O)C2=CN1c1cccc(C#N)c1 (stereo unspecified) | 31.5% (inactive)
Cc1ccc(NCc2n[nH]c(=S)n2-c2ccccc2)cc1Cl | 17.7% (inactive)
Oc1c(C=Nc2cccc3nsnc23)ccc2ccccc12 | 64.6% (active)
COc1ccc(Cl)cc1NC(=O)COc1ccc2c(c1)OCO2 | -7.15% (inactive)
COc1ccc(OC)c(NC(=O)c2cccc(S(=O)(=O)N3CCN(C(C)=O)CC3)c2)c1 | -11.9% (inactive)
O=C(COC(=O)c1ccc([N+](=O)[O-])o1)NC12CC3CC(CC(C3)C1)C2 | 23.2% (inactive)
COC(=O)CSc1nc2c(c(C3CC=CCC3)c1C#N)CCC2 (stereo unspecified) | -38.4% (inactive)
Cc1ccc(CSc2ccc(S(=O)(=O)N3CCCCC3)cn2)cc1 | 10.9% (inactive)
CN(C)c1nccc(NCc2ccccc2)c1C#N | -1.06% (inactive)
C/C=C/c1ccc(OCC(=O)OCC(=O)Nc2c(C)nn(-c3ccccc3)c2C)c(OC)c1 | -4.73% (inactive)
CN(C)N(C)C(=O)C(O)(c1ccccc1)c1ccccc1 | -19.5% (inactive)
CCN(c1ccc2c(c1)OCO2)S(=O)(=O)c1cc(Br)cc2c1N(C(=O)C1CC1)CC2 | 32.5% (inactive)
CC(C)c1cc(C(N)=O)c(NC(=O)c2cccc(COc3ccc(Br)cc3)c2)s1 | 17.7% (inactive)
COc1ccc(C(=O)NCc2nnc(SCCOc3ccccc3)n2C)cc1 | -13% (inactive)

Compound | inhibition
CC(=O)Nc1sc2c(c1C(c1cccc(F)c1)N1CCN(CCO)CC1)CCCC2 (stereo unspecified) | 7.18% (inactive)
COc1cccc(C(CC(=O)NCCN2CCOCC2)NS(=O)(=O)c2ccc(C)cc2)c1OC (stereo unspecified) | 11% (inactive)
O=C(Nc1nnc(S(=O)(=O)N2CCOCC2)s1)c1cccc(Br)c1 | 103% (active)
O=C1C(Cl)=C(Oc2ccccc2)C(=O)c2ccccc21 | 128% (active)
O=C(NC1CCCC1)C(c1ccc(N2CCOCC2)cc1)N(C(=O)c1ccco1)c1ccccc1F (stereo unspecified) | 1.31% (inactive)
COC(=O)CCc1sc(Nc2ccc(Br)cc2)nc1-c1ccc(OC)cc1 | 64.3% (active)
Cc1ccc(/C=C/C(=O)Nc2ccc([N+](=O)[O-])c(NC(=O)/C=C/c3ccc(C)o3)c2)o1 | 82.9% (active)
COc1ccc(NC(=O)CN2C(=O)COc3ccc(S(=O)(=O)N4CCOCC4)cc32)c(OC)c1 | -0.58% (inactive)
C=CCn1c(SCC(N)=O)nnc1-c1cc2c(s1)CCC(CC)C2 (stereo unspecified) | 2.97% (inactive)
COc1ccc2cc1Oc1ccc(cc1)C[C@H]1c3cc(c(OC)cc3CCN1C)Oc1c(O)c(OC)cc3c1[C@H](C2)N(C)CC3 | 10.2% (inactive)
COC(=O)C(C(=O)Nc1cccc(Cl)c1C)C1CCCC1 (stereo unspecified) | 5.12% (inactive)
Fc1ccc(OCc2nn3c(Cn4nnc5ccccc54)nnc3s2)cc1 | 57.3% (inactive)
CC(C)CCC(=O)Nc1cc(S(=O)(=O)N2CCOCC2)ccc1N1CCCC1 | 10.5% (inactive)
CCC1=NN(C(=O)Cc2ccc([N+](=O)[O-])cc2)C(O)(c2ccc(Br)cc2)C1 (stereo unspecified) | -3.74% (inactive)
Cc1csc(=O)n1CC(=O)Nc1ccc(S(C)(=O)=O)cc1 | 1.5% (inactive)
CN(C)c1cccc(C(=O)N2CCC(n3nccc3NC(=O)C3CCOC3)CC2)c1 (stereo unspecified) | 3.81% (inactive)
C=CC(=O)Nc1ccc(Nc2ccnc(Nc3ccc(N4CCN(C)CC4)cc3)n2)cc1 | 77.4% (active)
COC(=O)c1c(C)[nH]c(C)c1-c1ccc([N+](=O)[O-])cc1 | -17.8% (inactive)
CCN(C(=O)COC(=O)CCC(=O)c1cccs1)C1CCCCC1 | -5.84% (inactive)
